This is a sample that favours compounds with a hit; in the whole collection about 2.7% have one here.
ANO1 activ = TMEM16A chloride channel activators or potentiators, primary screen, cell-based, HTS | Anoctamin-1 (Mus musculus), Q8BHY3 | HEK293 TMEM16A/YFP-H148Q/I152L, iodide quench fluorescence; active compounds read low | B-score at 10 µM | 340,000 compounds, 0.3% hits;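 active = fluorescence-ratio B-score plate-corrected deviation score at least 3 library SD below zero, with starting fluorescence score within 5 deviations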;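 note: channel opened by trigger with iodide after compound preincubation; score built on the fluorescence ratio of max minus min over baseline; more negative score means more quench and so TMEM16A activation or potentiation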
PP5 inh = PP5 phosphatase inhibitors, primary screen, biochemical, fluorescence | 320,000 compounds, 0.18% hits | inhibition, % at 6.7 µM | AID 1987, 2009 | Serine/threonine-protein phosphatase 5 (Homo sapiens), P53041 | purified PP5c, OMFP substrate fluorescence;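 active = inhibition above the campaign's mean inhibition across all tested compounds plus 3 SD, cut at about 9.5% in these data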;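 note: 0% = DMSO only and 100% = 100 µM cantharidin control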
Target sequence (P53041 whole entry, looked up): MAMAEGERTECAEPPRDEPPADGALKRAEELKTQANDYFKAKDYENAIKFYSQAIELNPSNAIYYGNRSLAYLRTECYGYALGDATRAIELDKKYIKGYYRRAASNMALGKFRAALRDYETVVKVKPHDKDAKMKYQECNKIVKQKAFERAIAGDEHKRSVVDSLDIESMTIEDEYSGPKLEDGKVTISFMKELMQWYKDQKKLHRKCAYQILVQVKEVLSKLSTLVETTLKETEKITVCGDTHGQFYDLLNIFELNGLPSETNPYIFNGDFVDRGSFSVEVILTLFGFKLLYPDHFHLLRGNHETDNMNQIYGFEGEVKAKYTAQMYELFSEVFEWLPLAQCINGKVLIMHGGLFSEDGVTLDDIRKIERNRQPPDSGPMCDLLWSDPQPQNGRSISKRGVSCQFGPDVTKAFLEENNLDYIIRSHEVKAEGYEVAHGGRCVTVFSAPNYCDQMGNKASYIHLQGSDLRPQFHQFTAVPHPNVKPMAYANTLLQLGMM
PREPL inh = PREPL enzyme inhibitors, primary screen, biochemical, fluorescence polarization | Prolyl endopeptidase-like (Homo sapiens), Q4J6C6 | recombinant PREPL, fluorescence polarization activity-based probe | inhibition, % at 5.96 µM | 320,000 compounds, 0.68% hits; in the data active = inhibition above about 43%;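 note: 0% = enzyme with DMSO and 100% = wells lacking enzyme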
FID counter = compounds displacing fluorescent DNA intercalator, primary screen, artefact control for HCV NS3 helicase inhibitor project, biochemical, FID fluorescence; DNA fluorescent intercalator displacement; inhibition, % at 7.9 µM; 290,000 compounds, 0.17% hits; AID 1845, 2009; in the data active = inhibition above about 37%;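 note: 0% = vehicle and 100% = reference compound; higher means more ethidium bromide displaced from hairpin DNA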
ANO1 block = TMEM16A chloride channel inhibitors, primary screen, cell-based, HTS. Anoctamin-1 (Mus musculus), Q8BHY3. HEK293 TMEM16A/YFP iodide influx fluorescence, ionomycin. normalized B-score (activity score, 25-100; higher = stronger inhibition) at 10 µM. 310,000 compounds, 1.2% hits. AID 588511, 2011;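 active = ratio plate-corrected score three or more library SD toward inhibition, starting fluorescence score within five deviations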;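 note: score derived from kinetic fluorescence span divided by baseline fluorescence per well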
PP1 inh = PP1-alpha phosphatase inhibitors, primary screen, counter-screen for PP5 inhibitor project, biochemical, fluorescence, OMFP substrate, single point; Serine/threonine-protein phosphatase PP1-alpha catalytic subunit (Homo sapiens), P62136; inhibition, % at 6.7 µM; AID 2235, 2010; 320,000 compounds, 0.9% hits; purified PP1alpha;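 active = inhibition above the mean inhibition of all tested compounds plus 3 SD, computed separately for each screening campaign, cut at about 15% in these data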
* hit, by the source's call; i = inactive; . = not tested or not shown.

SMILES	ANO1 activ	PP5 inh	PREPL inh	FID counter	ANO1 block	PP1 inh
O=C1c2ccccc2-c2onc3ccc(N4CCCC4)c1c23	-8.3*	.	.	47*	.	.
CC(C)CCn1c(CN2CCOCC2)nc2c1c(=O)n(C)c(=O)n2C	i	-1	2	-18	i	-1
O=C(Nc1ccc(N2CCCC2)cc1)c1cccc(-c2cc3ccccc3oc2=O)c1	i	2	10	4	i	13
c1ccc(CN2CCC(CNc3ncnc4ccccc34)C2)cc1 (stereo unspecified)	i	.	.	.	.	.
Cc1noc(C)c1COc1ccc(C(=O)OCc2nnc(-c3ccc(Cl)cc3)o2)cc1	-5*	7	-25	-8	i	4
O=C(Nc1nnc(SCc2ccccc2Cl)s1)C1COc2ccccc2O1 (stereo unspecified)	i	0	2	-2	25*	2
S=C(NCCc1ccccn1)Nc1ccc(Cl)cc1Cl	i	-1	-16	-8	i	-4
Cc1ccccc1-c1cc2nc(-c3ccc([N+](=O)[O-])cc3)cc(=O)n2[nH]1	i	0	25	11	i	16*
Cc1cccc(CCNC(=O)c2cc(S(=O)(=O)N3CCCCC3)c[nH]2)c1	i	-5	1	-45	i	7
O=C(O)C1Nc2c(O)cccc2C2C=CCC12 (stereo unspecified)	i	6	42	0	i	50*
COc1ccc(/C=C2\SC(N3CCCCC3)=NC2=O)cc1OC	i	2	14	-28	i	1
Cn1nc(N2CCN(S(=O)(=O)c3ccccc3)CC2)c(=O)n(C)c1=O	-29*	1	5	.	.	-2
COc1ccc(N2CCN(C(=O)COC(=O)c3ccc(CSC)o3)CC2)cc1	i	2	19	.	.	-4
CCN(CC)S(=O)(=O)c1cccc(NC(=O)COC(=O)CCC(=O)c2ccc(F)cc2)c1	i	3	-3	-23	i	1
CSc1nc(Cl)c(Cc2ccc(OC(C)C)cc2)c(N2CCOCC2)n1	i	1	0	-10	100*	1
Cc1noc(C)c1CSCC(=O)Nc1ccc(S(=O)(=O)C(F)F)cc1	i	-3	10	.	i	-5
CCc1ccc(NC(=S)N2CCN(S(=O)(=O)c3ccccc3)CC2)cc1	i	.	.	-28	i	.
COc1ccc(Br)cc1C(=O)Nc1ccc(Cc2ccncc2)cc1	i	2	-5	-9	i	8
O=C(COc1ccc(S(=O)(=O)NC2CCCCC2)cc1Cl)NCC1CCCO1 (stereo unspecified)	i	-1	-1	-34	i	0
CCCCC1=CC2=C(c3ccco3)C(=O)C(C)(OC(=O)c3ccc(OC)cc3)C(=O)C2=CN1Cc1ccc2c(c1)OCO2 (stereo unspecified)	i	2	18	.	i	24*
COc1ccc(N/C=C/C(=O)c2ccc(C)cc2)c([N+](=O)[O-])c1	-7.2*	4	7	2	i	6
O=C(Cn1c2ccccc2c2nc3n(c(=O)c21)CCS3)Nc1ccccc1	-32*	1	9	-9	i	0
COc1cccc(NC(=O)CCc2nc(-c3ccccc3F)no2)c1	i	2	10	-4	i	-5
COc1ccc(C)c2sc(N(CCN(C)C)C(=O)/C=C/c3cccs3)nc12	i	1	10	32	i	0
O=C(c1ccc2c(c1)OCO2)N1CCC(Cc2ccccc2)CC1	i	-3	37	-37	i	2
SMILES	ANO1 activ	PP5 inh	PREPL inh	FID counter	ANO1 block	PP1 inh
CC12CCC(=O)N1C(C(=O)N1CCN(S(=O)(=O)c3cccc(Cl)c3)CC1)CS2 (stereo unspecified)	i	-2	-7	.	i	-9
Clc1ccc2nc(N3CCNCC3)nc(-c3ccccc3)c2c1	i	1	-2	44*	i	4
O=C(NNC(=O)C1CCCN(c2ncccn2)C1)c1ccncc1 (stereo unspecified)	i	0	-2	2	i	-1
C#CCOCCOCCOCCNc1nc(N2CCN(C(=O)CCCCCCCCCCNC(=O)[C@@H](CCSC)n3cc(CCO)nn3)CC2)nc(N2CCN(C(=O)CCCCCCCCCCNC(=O)[C@@H]([C@H](C)O)n3cc(C)nn3)CC2)n1	i	1	9	.	i	6
Cc1ccc(Nc2nc(N)nc(CSc3nnnn3-c3ccccc3)n2)cc1	i	-1	6	-22	i	16*
Cc1ccc(C(=O)OC2OC(=O)C(Cl)=C2N2CCOCC2)cc1 (stereo unspecified)	i	3	43*	-12	i	-3
c1ccc(CCNc2cnccn2)cc1	-4.7*	0	3	-5	i	-6
COC(=O)C1CCN(Cc2ccc(OCCCN3CCN(c4ccc([N+](=O)[O-])cc4)CC3)cc2)CC1	i	-3	30	22	25*	0
CC(OC(=O)c1ccccc1)C(=O)NCc1ccco1 (stereo unspecified)	i	.	10	.	.	.
O=C1C2CCCN2c2ccc(S(=O)(=O)N3CCOCC3)cc2N1Cc1cccc(C(F)(F)F)c1 (stereo unspecified)	.	1	-8	-20	i	30*
Cc1nnc(NC(=O)c2ccc(S(=O)(=O)N3CC(C)OC(C)C3)cc2)o1 (stereo unspecified)	i	2	11	-17	i	5
Cn1c(N=Nc2ccc(N3CCOCC3)cc2)[n+](C)c2ccccc21	i	.	.	59*	.	.
